About 83,000 compounds went through this panel and 20% of them were active in at least one assay; those are over-represented in the sample as a whole.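 Growth was measured after 48 h exposure to one concentration of compound in 96-well plates. Values under 10 count as active.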 Values without a mark were called inactive. Activity calls are given as the source filed them.
Legend:
Assay in all cases: NCI-60 one-dose screen, 48 h (100 = growth as untreated, 0 = no growth, -100 = all killed)
Details in all cases: 10 µM unless noted
NCI-H23 lung = test system: NCI-H23 lung
NCI-H226 lung = test system: NCI-H226 lung
NCI-H322M lung = test system: NCI-H322M lung
HOP-62 NSCLC = test system: HOP-62 NSCLC
NCI-H460 lung = test system: NCI-H460 lung
HOP-92 NSCLC = test system: HOP-92 NSCLC
NCI-H522 lung = test system: NCI-H522 lung
A549/ATCC NSCLC = test system: A549/ATCC NSCLC
786-0 renal = test system: 786-0 renal
COLO 205 colon = test system: COLO 205 colon
DU-145 prostate = test system: DU-145 prostate
K-562 leukemia = test system: K-562 leukemia
MALME-3M melanoma = test system: MALME-3M melanoma
MDA-MB-231 breast = test system: MDA-MB-231 breast
RXF 393 renal = test system: RXF 393 renal
SF-268 CNS = test system: SF-268 CNS
SF-295 CNS = test system: SF-295 CNS
SF-539 CNS = test system: SF-539 CNS
UACC-257 melanoma = test system: UACC-257 melanoma
M14 melanoma = test system: M14 melanoma

Structure (SMILES)	growth (NCI-H23 lung)	growth (NCI-H226 lung)	growth (NCI-H322M lung)	growth (HOP-62 NSCLC)	growth (NCI-H460 lung)	growth (HOP-92 NSCLC)	growth (NCI-H522 lung)	growth (A549/ATCC NSCLC)	growth (786-0 renal)	growth (COLO 205 colon)	growth (DU-145 prostate)	growth (K-562 leukemia)	growth (MALME-3M melanoma)	growth (MDA-MB-231 breast)	growth (RXF 393 renal)	growth (SF-268 CNS) [%]	growth (SF-295 CNS)	growth (SF-539 CNS)	growth (UACC-257 melanoma)	growth (M14 melanoma)
[Cu+].[NH-][C@H]1C[N-]C(=O)[C@H]([C@H]2CCN=C(N)N2)[N-]C(=O)/C(=C\NC(N)=O)[N-]C(=O)[C@H](CNC(=O)C[C@@H](N)CCCN)[N-]C(=O)[C@H](CO)[N-]C1=O	105%	105%	106%	94.8%	98.4%	-8.71% (active)	85.6%	99.3%	102%	111%	112%	101%	101%	101%	105%	107	99.6%	106%	99.8%	104%
CN1CCN(CCNC(=O)c2cccc(CN3c4cccc5c4C(=Cc4cccnc43)N(C)C5=O)c2)CC1	59.5%	45%	41.4%	24.7%	48.3%	19.3%	14.1%	33.9%	49.6%	19.8%	68.1%	30%	49.3%	31.7%	26.6%	59.3	42.5%	33.5%	50%	45.4%
Cc1cc(N2CCN(CC(=O)Nc3ccc4c(ccn4Cc4ccccc4)c3)CC2)nc(N2CCCCCC2)n1	53.2%	57.4%	77.9%	59.8%	40%	0.991% (active)	62.4%	46.3%	79.4%	30.6%	71.5%	14.8%	18.2%	28.2%	28.7%	72.9	44.4%	69.4%	42.8%	-7.84% (active)
COC1=CC(c2ccc[nH]2)=N/C1=C\c1[nH]c(C)c(C(=O)Oc2ccccc2)c1C	-32.9% (active)	-39.8% (active)	-13.1% (active)	-22.2% (active)	-31.2% (active)	-35.4% (active)	-64% (active)	-44.1% (active)	-44.1% (active)	-81.4% (active)	9.64% (active)	8.48% (active)	-79.6% (active)	-69.2% (active)	-9.71% (active)	14.9	-74.9% (active)	-74.6% (active)	-54.9% (active)	-59.2% (active)

— PubChem BioAssay (NCI)
